The record followed here is PubChem BioAssay (Tox21).

Experiment [1] can be described thus: Nuclear factor erythroid 2-related factor 2/antioxidant responsive element (Nrf2/ARE) small molecule agonists: luciferase reporter gene qHTS assay in human keratinocytes (AID 1919969; further: nearly all actives have a fitted effect of over 35% in size; further: potency means the concentration at half of the fitted maximal effect). (In general: In a reporter assay the amount or activity of a reporter protein is the signal.)
The target in experiment [2] is KiSS-1 receptor (Homo sapiens) (UniProt Q969F8). Kind of experiment: Human kisspeptin (KISS1R) small molecule agonists, calcium flux assay in KISS1R-HEK293 cells (AID 1920064; active means well fitted activation curve with a large enough effect in the repeat runs). The essentials:
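Cell line: HEK293, stable human KISS1R. Dye loading 1 h at 37 C after 18 h culture. Read: kinetic fluorescence, 480/540 nm, 3 min at 1 s intervals.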
(In general: Calcium flux is commonly read through the fluorescence of an indicator in the cells.)

Experiment [3] is described as follows: G protein-coupled receptor (GPCR) small molecule agonists, calcium flux assay: HEK293 wild type cell line counter screen (AID 1920065). The gist of the method:
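Tox21 10K compounds, 15 concentrations each in triplicate, pin-transferred in DMSO onto dye-loaded cells; kinetic read at 480/540 nm for 3 min, 1 s intervals.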

Experiment [4] is described as follows: p53 small molecule agonists, cell-based qHTS assay with human liver microsomes (AID 1963577). The essentials:
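p53RE-bla cells, 4,000/well, compound added after 5 h, with human liver microsomes 0.5 mg/mL and NADPH 0.5 mg/mL final; 16 h at 37 C, then LiveBLAzer 2 h RT, fluorescence.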

Experiment [5] in a line: p53 small molecule agonists, cell-based qHTS assay with rat liver microsomes (AID 1963578). The essentials: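 p53RE-bla cells, 4,000/well, pre-incubated 5 h, then given compounds plus rat liver microsomes (0.5 mg/mL final) and NADPH (0.5 mg/mL final). Incubation 16 h at 37 C; beta-lactamase reporter read by LiveBLAzer fluorescence after 2 h at room temperature.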
Background: Quantitative high-throughput screening tests each substance at several concentrations.

Experiment [6] can be described thus: p53 small molecule agonists, cell-based qHTS assay with rat liver microsomes: qHTS cell viability counter screen (AID 1963580). Further: nearly all actives have a fitted effect of over 45% in size. The essentials: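 Counter screen for cytotoxicity under metabolic activation: rat liver microsomes and NADPH, 0.5 mg/mL final each, added with compounds to p53RE-bla HCT-116 cells; 16 h at 37 C, then ATP luminescence read.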
Experiment [7] can be described thus: p53 small molecule agonists, cell-based qHTS assay: qHTS cell viability counter screen (AID 1963581). Further: nearly all actives have a fitted effect of over 45% in size. The gist of the method: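 ATP content measured by luminescence in HCT-116 p53RE-bla cells treated 16 h at 37 C, same wells as the reporter screen.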
The nature of experiment [8]: p53 small molecule agonists, cell-based qHTS assay (AID 1963582; active means well fitted activation curve with a large enough effect in the signal ratio in the repeat runs, not every such curve was filed as active; the % refers to the signal ratio; further: potency means the concentration at half of the fitted maximal effect). The essentials:
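16 h compound exposure (37 C) of p53 response element–bla cells, preceded by 5 h recovery at 37 C/5% CO2; read-out via LiveBLAzer B/G FRET substrate, 2 h RT, fluorescence intensity.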

Experiment [9] addresses 5-hydroxytryptamine receptor 2A (Homo sapiens) (UniProt P28223). The experiment in a line: 5-hydroxytryptamine receptor 2A (HTR2A) small molecule antagonists, cell-based qHTS assay (AID 1963586). Further: nearly all actives have a fitted effect of over 45% in size. The essentials:
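CHO cells stably expressing human HTR2A were plated for 18 h at 37 C, then loaded with calcium dye for 1 h. Compounds were preincubated 5 min at room temperature before DOI (4 nM solution) was added. Kinetic fluorescence was read for 3 min.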

Experiment [10] has the same target. Kind of experiment: 5-hydroxytryptamine receptor 2A (HTR2A) small molecule agonists, cell-based qHTS assay (AID 1963587). Further: nearly all actives have a fitted effect of over 30% in size. The essentials: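 HTR2A-CHO cells, plated 18 h at 37 C/5% CO2, dye-loaded 1 h at 37 C; compounds in DMSO added by pin tool (agonist mode). Intracellular calcium flux read as kinetic fluorescence on FDSS over 2 min at 1 s intervals.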
In experiment [11] the target is Muscarinic acetylcholine receptor M1 (Homo sapiens) (UniProt P11229). The experiment in a line: Cholinergic receptor muscarinic 1 (CHRM1) small molecule antagonists, cell-based qHTS assay (AID 1963588). Further: nearly all actives have a fitted effect of over 40% in size. The essentials:
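Compounds were tested at 15 concentrations in three independent runs. Dye-loaded CHRM1-CHO cells were exposed 5 min at room temperature before stimulation by acetylcholine added at 50nM. Intracellular calcium was read kinetically on FDSS for 3 min.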

The target is the same in experiment [12]. The experiment in a line: Cholinergic receptor muscarinic 1 (CHRM1) small molecule agonists, cell-based qHTS assay (AID 1963589). Further: nearly all actives have a fitted effect of over 35% in size. The gist of the method: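 Homogeneous fluorescence calcium flux, agonist mode. Human M1-expressing CHO cells; compound dosed at 15 concentrations, three independent runs; signal sampled every 1 sec.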
Experiment [13] can be described thus: cAMP Responsive Elements (CRE) small molecule agonists, cell-based qHTS assay (AID 1963590). The gist of the method: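 HEK 293T cells stably bearing CRE-bla were plated at 2,000 cells per well and rested 18 h. Compounds, positive controls or DMSO were added for 3 h at 37 C. LiveBLAzer B/G substrate was then loaded for 2 h at room temperature.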
Experiment [14] can be described thus: cAMP Responsive Elements (CRE) small molecule antagonists, cell-based qHTS assay (AID 1963591; active means well fitted inhibition curve with a large enough effect in the signal ratio in the repeat runs, not every such curve was filed as active; the % refers to the signal ratio). The essentials: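 First, CRE-bla HEK293T cells settled 18 h at 37 C. Next, compound and 0.25 uM final NKH477 were applied for 3 h. Last, LiveBLAzer B/G substrate was loaded for 2 h at room temperature.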
In experiment [15] the target is Beta-2 adrenergic receptor (Homo sapiens) (UniProt P07550). The experiment in a line: Adrenergic beta2 receptor (ADRB2) small molecule antagonists, cell-based qHTS assay (AID 1963592). Further: nearly all actives have a fitted effect of over 50% in size. Further: potency means the concentration at half of the fitted maximal effect. The essentials: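 Assay format: CHO-ADRB2 cells, 18-20hr seeding at 37C/5% CO2, then compound plus 1nM isoproterenol agonist mix for 0.5hr RT. Homogeneous time-resolved fluorescence cAMP detection after 1hr, expressed as 665/615 nm ratio.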

Experiment [16] deals with D(2) dopamine receptor (Homo sapiens) (UniProt P14416). Kind of experiment: Dopamine D2 receptor (DRD2) small molecule antagonists, cell-based qHTS assay (AID 1963595; active means well fitted inhibition curve with a large enough effect in the signal ratio in the repeat runs, with a control signal flat; the % refers to the signal ratio). The gist of the method: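 Antagonism was scored as restored cAMP in HEK293-DRD2 cells. These cells were stimulated with 200 nM NKH477 and 12 nM quinpirole for 30 min at room temperature, in the presence of 0.1 mM Ro20-1724.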

Experiment [17] is described as follows: p53 small molecule agonists, cell-based qHTS assay with human liver microsomes: qHTS cell viability counter screen (AID 1963579). Further: nearly all actives have a fitted effect of over 45% in size. The essentials: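 p53RE-bla cells, 4,000/well, dosed 5 hours after plating, with human liver microsomes (0.5 mg/mL final) plus NADPH (0.5 mg/mL final), 16 hours at 37 C. Viability read as CellTiter-Glo luminescence after 30 min at room temperature.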

The target of experiment [18] is Beta-2 adrenergic receptor (Homo sapiens) (UniProt P07550). Kind of experiment: Adrenergic beta2 receptor (ADRB2) small molecule agonists, cell-based qHTS assay (AID 1963593).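 Further: CHO cells stably overexpressing human ADRB2.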 The gist of the method: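 CHO cells stably over-expressing ADRB2 were plated overnight at 37C, then dosed with compounds plus a stimulation mix containing 100uM IBMX and 25uM Ro-20-1724 for 0.5hr at room temperature. cAMP was measured by HTRF competition, 1hr.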

The target of experiment [19] is Gonadotropin-releasing hormone receptor (Homo sapiens) (UniProt P30968). Kind of experiment: Human gonadotropin-releasing hormone receptor (GnRHR) small molecule agonists, calcium flux assay in GnRHR-HEK293 cells (AID 1920063). Further: nearly all actives have a fitted effect of over 35% in size. The gist of the method:
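Compounds dissolved in DMSO are pin-transferred onto dye-loaded GnRHR-HEK293 cells, which were seeded 18 h before at 37 C/5% CO2. Calcium signal is read as fluorescence intensity at 1 s intervals for 3 min.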

For experiment [20], the target named is D(2) dopamine receptor (Homo sapiens) (UniProt P14416). Kind of experiment: Dopamine D2 receptor (DRD2) small molecule agonists, cell-based qHTS assay (AID 1963594). Further: nearly all actives have a fitted effect of over 35% in size. The essentials:
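HEK293 cells stably expressing DRD2 were cultured 24 h at 37 C, then given Ro20-1724 (0.1 mM final) and compounds for 10 min at room temperature. NKH477 (200nM) was then added for 30 min. cAMP was read by HTRF.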

SMILES strings stand for the structures. Values without a mark were called inactive. Results filed as inconclusive are left out. Calls of active or inactive are those of the source. Unless noted, the call rests on the fitted dose curve.

Chain of Beta-2 adrenergic receptor (Homo sapiens) (P07550 whole entry, looked up): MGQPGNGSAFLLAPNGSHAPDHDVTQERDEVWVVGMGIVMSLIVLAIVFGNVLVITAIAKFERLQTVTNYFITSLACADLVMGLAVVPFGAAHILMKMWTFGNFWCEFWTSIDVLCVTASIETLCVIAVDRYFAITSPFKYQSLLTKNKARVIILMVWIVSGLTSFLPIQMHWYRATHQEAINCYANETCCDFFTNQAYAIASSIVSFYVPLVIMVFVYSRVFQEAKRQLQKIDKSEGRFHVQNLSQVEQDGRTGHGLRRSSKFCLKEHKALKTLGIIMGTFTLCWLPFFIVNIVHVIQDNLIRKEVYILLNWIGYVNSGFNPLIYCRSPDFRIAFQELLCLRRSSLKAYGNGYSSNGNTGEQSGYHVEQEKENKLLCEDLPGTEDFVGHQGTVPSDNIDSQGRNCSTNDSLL
Chain of Gonadotropin-releasing hormone receptor (Homo sapiens) (P30968 whole entry, looked up): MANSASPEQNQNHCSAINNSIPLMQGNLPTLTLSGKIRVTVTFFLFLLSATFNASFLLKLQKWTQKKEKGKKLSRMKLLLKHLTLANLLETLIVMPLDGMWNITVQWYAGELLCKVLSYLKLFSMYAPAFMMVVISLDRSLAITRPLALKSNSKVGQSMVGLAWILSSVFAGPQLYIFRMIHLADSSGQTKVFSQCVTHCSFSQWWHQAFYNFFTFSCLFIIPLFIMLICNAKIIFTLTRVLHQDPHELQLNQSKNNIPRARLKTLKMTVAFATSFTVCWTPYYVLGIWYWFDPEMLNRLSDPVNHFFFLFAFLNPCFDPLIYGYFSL
Chain of KiSS-1 receptor (Homo sapiens) (Q969F8 whole entry, looked up): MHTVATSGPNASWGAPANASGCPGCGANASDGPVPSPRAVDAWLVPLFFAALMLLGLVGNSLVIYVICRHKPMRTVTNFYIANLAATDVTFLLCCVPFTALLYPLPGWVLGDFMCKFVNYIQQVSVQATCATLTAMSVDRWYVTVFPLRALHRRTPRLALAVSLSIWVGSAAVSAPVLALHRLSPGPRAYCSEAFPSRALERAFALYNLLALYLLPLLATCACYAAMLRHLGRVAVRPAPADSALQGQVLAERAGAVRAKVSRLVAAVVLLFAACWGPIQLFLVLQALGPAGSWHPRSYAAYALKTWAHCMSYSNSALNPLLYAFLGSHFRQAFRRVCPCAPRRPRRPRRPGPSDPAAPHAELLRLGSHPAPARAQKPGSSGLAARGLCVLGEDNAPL
Chain of Muscarinic acetylcholine receptor M1 (Homo sapiens) (P11229 whole entry, looked up): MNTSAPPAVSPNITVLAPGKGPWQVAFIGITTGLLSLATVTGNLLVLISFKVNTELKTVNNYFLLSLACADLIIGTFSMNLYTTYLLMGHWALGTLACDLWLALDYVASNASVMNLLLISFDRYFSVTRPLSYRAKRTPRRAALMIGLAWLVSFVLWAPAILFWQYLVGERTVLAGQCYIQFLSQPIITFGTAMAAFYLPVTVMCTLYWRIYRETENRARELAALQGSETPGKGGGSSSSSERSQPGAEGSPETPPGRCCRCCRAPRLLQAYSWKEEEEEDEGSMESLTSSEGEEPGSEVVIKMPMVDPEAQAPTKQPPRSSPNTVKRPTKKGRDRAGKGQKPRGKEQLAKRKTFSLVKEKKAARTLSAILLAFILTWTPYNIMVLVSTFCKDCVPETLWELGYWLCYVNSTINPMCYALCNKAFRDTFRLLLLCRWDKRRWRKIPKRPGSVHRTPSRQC
Chain of D(2) dopamine receptor (Homo sapiens) (P14416 whole entry, looked up): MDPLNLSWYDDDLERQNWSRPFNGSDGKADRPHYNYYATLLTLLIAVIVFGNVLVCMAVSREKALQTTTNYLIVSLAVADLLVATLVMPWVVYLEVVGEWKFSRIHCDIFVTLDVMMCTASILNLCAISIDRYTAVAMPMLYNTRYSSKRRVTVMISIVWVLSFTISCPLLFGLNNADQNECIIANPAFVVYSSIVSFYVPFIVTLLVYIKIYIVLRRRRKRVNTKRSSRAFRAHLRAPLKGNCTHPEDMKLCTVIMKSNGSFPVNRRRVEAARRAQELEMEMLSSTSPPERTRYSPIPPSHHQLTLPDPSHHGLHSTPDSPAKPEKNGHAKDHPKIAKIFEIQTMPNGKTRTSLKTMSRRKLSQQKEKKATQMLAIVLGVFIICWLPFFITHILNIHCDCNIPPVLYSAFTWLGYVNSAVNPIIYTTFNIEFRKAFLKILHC
Chain of 5-hydroxytryptamine receptor 2A (Homo sapiens) (P28223 whole entry, looked up): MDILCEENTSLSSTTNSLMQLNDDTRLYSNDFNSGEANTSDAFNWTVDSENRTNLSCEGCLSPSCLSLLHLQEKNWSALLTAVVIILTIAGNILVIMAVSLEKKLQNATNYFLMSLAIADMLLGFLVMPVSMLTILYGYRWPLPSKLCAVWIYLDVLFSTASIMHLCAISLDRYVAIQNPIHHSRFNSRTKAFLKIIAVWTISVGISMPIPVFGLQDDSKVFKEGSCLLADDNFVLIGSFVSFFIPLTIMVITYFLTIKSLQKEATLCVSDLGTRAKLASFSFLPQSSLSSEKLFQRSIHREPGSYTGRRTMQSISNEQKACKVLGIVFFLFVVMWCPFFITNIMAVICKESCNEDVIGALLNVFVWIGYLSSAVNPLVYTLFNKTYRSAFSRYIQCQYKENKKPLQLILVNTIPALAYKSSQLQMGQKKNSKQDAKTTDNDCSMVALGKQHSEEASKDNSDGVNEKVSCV

Turning to `CCCCC(CC)(CO)CO`, the Potency result in experiment [1], in experiment [4], in experiment [5], in [6], in experiment [7] and in [8] was “inactive” each time. Moreover, the Potency result in experiment [9], in [10], in experiment [11], in experiment [12], in experiment [13] and in [14] was “inactive” in each case. The Potency result in experiment [15] and in [16] was “inactive” in each case. The outcome in [2] and in [3] was inactive.

For `CN1CCN(Cc2cc(-c3ccc4[nH]c(=O)oc4c3)co2)[C@@H](c2ccc(F)cc2)C1`, the Potency in experiment [1] was 13.2 µM (active). Besides, the result in [2] and in experiment [3] was inactive. The Potency entry in experiment [4], in [5], in experiment [17], in experiment [6], in experiment [9] and in experiment [12] was “inactive” throughout. The Potency entry in [15] and in [18] was “inactive” each time.

For `CCN(CC)C(=O)Nc1ccc(OCC(O)CNC(C)(C)C)c(C(C)=O)c1` (configuration not stated), the Potency entry in experiment [1], in experiment [19], in [17], in [6], in experiment [7] and in experiment [8] was “inactive” throughout. For the same compound, the Potency entry in experiment [9], in [10], in [11], in experiment [12], in [13] and in experiment [14] was “inactive” throughout. The Potency result in experiment [16] was “inactive”. For the same compound, the Potency in [15] is 0.0473 µM (active).

As to `N=C1N=C(N)c2ccccc21`, the Potency was 27.3 µM (active) in [1] and 36.3 µM (active) in [8]. For the same compound, the Potency result in experiment [19], in [4], in [5], in experiment [17], in experiment [6] and in experiment [7] was “inactive” each time. Moreover, the Potency entry in experiment [9], in experiment [11], in experiment [12], in [14], in experiment [15] and in experiment [20] was “inactive” in each case. Also, the result in experiment [3] was inactive.

As to `CCOC(=O)COc1ccc(C)cc1`, the Potency entry in experiment [19], in [4], in experiment [5], in experiment [17], in experiment [6] and in experiment [7] was “inactive” in each case. Also, the Potency result in [8], in experiment [9], in experiment [10], in experiment [11], in experiment [12] and in experiment [14] was “inactive” each time. Moreover, the Potency result in [15], in [20] and in experiment [16] was “inactive” throughout. Moreover, the result in experiment [2] and in [3] was inactive.

In the case of `Oc1cc(O)c(Cl)cc1Cl`, the Potency entry in experiment [19], in experiment [4], in experiment [5], in experiment [17], in experiment [6] and in experiment [7] was “inactive” in each case. In addition, the Potency result in experiment [8], in experiment [9], in [10], in experiment [11], in experiment [12] and in experiment [13] was “inactive” in each case. In addition, the Potency entry in experiment [14], in experiment [15], in experiment [20] and in experiment [16] was “inactive” each time. Besides, the outcome in experiment [2] and in experiment [3] was inactive.

As to `COC(C)(C)CCCC(C)CC=O` (configuration not stated), the Potency entry in experiment [19], in experiment [4], in experiment [5], in experiment [17], in [6] and in [7] was “inactive” throughout. Also, the Potency result in [8], in [9], in [10], in [12], in experiment [14] and in [15] was “inactive” in each case. Besides, the Potency result in experiment [20] and in experiment [16] was “inactive” throughout. The outcome in [2] and in experiment [3] was inactive.
